Experimental data reported in PubChem BioAssay AID1851 (National Center for Advancing Translational Sciences (NCATS), 2009).
Among all 16,000 compounds or so, about 5,700 (36%) were called active. Inconclusive results (about 24%) are left out. The list shows a part of the results. A number with no mark means an inactive call. The call rests on the fitted dose curve; in most records, active means well fitted curve in the direction sought with a large enough effect; inconclusive means small, poorly fitted or top-dose-only effect, or effect the other way; inactive means no such curve, though single readings can be large or run the other way.

Biological target: Cytochrome P450 1A2 (Homo sapiens) (UniProt P05177)
Assay: Cytochrome panel assay with activity outcomes
Details: recombinant CYP, pro-luciferin dealkylation, luminescence, p450-cyp1a2; series mostly up to 57.1 µM; activity, negative = inhibition: at the top concentration
On the % scale 0 is the no-effect control and ±100 the full control effect.

Sequence of Cytochrome P450 1A2 (Homo sapiens) (P05177 whole entry, looked up): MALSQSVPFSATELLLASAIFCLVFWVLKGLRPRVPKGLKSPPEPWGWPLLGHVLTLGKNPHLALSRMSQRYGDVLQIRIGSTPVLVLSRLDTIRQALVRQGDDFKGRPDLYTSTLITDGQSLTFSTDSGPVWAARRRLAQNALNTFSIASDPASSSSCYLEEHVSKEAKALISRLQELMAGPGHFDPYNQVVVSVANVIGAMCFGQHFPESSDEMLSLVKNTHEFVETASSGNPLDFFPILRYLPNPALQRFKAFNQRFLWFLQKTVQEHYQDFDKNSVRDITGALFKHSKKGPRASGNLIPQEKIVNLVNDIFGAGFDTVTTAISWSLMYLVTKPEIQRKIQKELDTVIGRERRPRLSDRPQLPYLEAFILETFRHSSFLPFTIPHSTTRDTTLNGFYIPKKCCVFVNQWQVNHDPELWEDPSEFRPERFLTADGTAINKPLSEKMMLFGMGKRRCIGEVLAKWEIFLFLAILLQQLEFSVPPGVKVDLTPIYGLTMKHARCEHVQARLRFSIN

Row | SMILES | activity, negative = inhibition | AC50
1 | CS(=O)(=O)N1CCC2(CC1)CN(C(c1ccccc1)c1ccccc1)C2 | -1.89% | 
2 | Nc1ccccc1C(=O)/C=C\c1ccc2c(c1)OCO2 | -4.77% [at 11.4 µM] | 
3 | CN(C)c1ccc(/C=C2/C(=O)Nc3ccccc32)cc1 |  | 0.1 µM (active)
4 | CC1(CCC#N)N=C(SCCC#N)N(c2ccccc2)C1=O (centres undefined) | -7.35% | 
5 | COc1cc2c(cc1OC)-c1cc(=Nc3c(C)cc(C)cc3C)n(C)c(=O)n1CC2 | -18.3% | 
6 | CC(=O)N1CCC2(CCCN(c3cccc(-c4ccccc4)c3)C2)CC1 |  | 5.01 µM (active)
7 | CN(C)CC/C=C1\c2ccccc2Sc2ccc(Cl)cc21 |  | 1.58 µM (active)
8 | COc1ccc(CCC(C)NC2C3CC4CC(C3)CC2C4)cc1 (centres undefined) | -18.9% | 
9 | O=C(c1cccc(F)c1)N1CCC2(CC1)CN(c1ccc(-c3ccccc3)cc1)C2 | 0.226% | 
10 | CCC1C(=O)N=C(SCC(=O)Nc2ccc(C(=O)OC)cc2)NC1=O (centres undefined) |  | 15.8 µM (active)
11 | C[n+]1cc(-c2ccccc2)n2c1CCCCC2 | 9.49% | 
12 | COc1ccccc1CNc1cc(-c2ccccc2OC)ncn1 |  | 2.51 µM (active)
13 | Cc1ccc(C(=O)Nc2cc3c(oc2=O)CCCC3=O)cc1 |  | 14.1 µM (active)
14 | COc1ccc(NC(=O)N2CCC3(CC2)CCN(C(=O)c2cccc(F)c2)CC3)cc1 | -14.4% | 
15 | O=c1cc(CN2CCN(c3ccc(F)cc3)CC2)c2cc3c(cc2o1)CCCC3 | -25.7% | 
16 | COC(=O)N1CCC[C@@]2(CCN(c3ncccn3)C2)C1 | -5.87% | 
17 | N#Cc1cccc(-c2cc(NCc3ccccc3)ncn2)c1 |  | 1 µM (active)
18 | Cc1nn(C(=O)c2ccco2)c(C)c1Sc1ccccc1 |  | 15.8 µM (active)
19 | CCC1(O)c2ccccc2-c2ncccc21 (centres undefined) |  | 14.1 µM (active)
20 | CC1(C)O[C@H]2O[C@@H]([C@H](O)CON3C(=O)c4ccccc4C3=O)[C@H](O)[C@H]2O1 | -10.7% [at 11.4 µM] | 
21 | Cc1ccc(CNC(=O)Cn2c(=O)oc3ccccc32)o1 |  | 12.6 µM (active)
22 | CC(=O)OC[C@@H]1O[C@H](CCO/N=C\[C@@H](C)[C@H](OCc2ccccc2)C(C)C)C=C[C@@H]1OC(C)=O | 9.09% [at 11.4 µM] | 
23 | CCOc1cc(C2NN=C(c3ccccc3)S2)ccc1OCc1ccccc1Cl (centres undefined) |  | 3.16 µM (active)
24 | O=C(COC(=O)c1ccccc1Nc1cccc(C(F)(F)F)c1)NCc1ccco1 |  | 5.01 µM (active)
25 | Cc1cc(C)cc(N(C(=O)Cc2cccs2)C(C(=O)NC2CCCCC2)c2ccccn2)c1 (centres undefined) | -28.1% | 

Row | SMILES | activity, negative = inhibition | AC50
26 | N#CCCn1c(=O)c(-c2ccccc2)nc2cnc(OCc3ccccc3)nc21 |  | 3.16 µM (active)
27 | O=C(CSc1n[nH]c(-c2ccccc2O)n1)N1CCCc2ccccc21 |  | 2 µM (active)
28 | CN(C)C(=C(C#N)C#N)N1CCN(c2ccc(Cl)c(Cl)c2)CC1 |  | 25.1 µM (active)
29 | CCN(CC)Cc1nc2c(c(=O)[nH]1)C1(CCCC1)Cc1ccccc1-2 |  | 5.01 µM (active)
30 | COc1ccc(-n2c(=O)c(C)nc3cnc(N4CCOCC4)nc32)cc1 |  | 12.6 µM (active)
31 | O=c1c2c(-c3cccs3)csc2[nH]c(=S)n1-c1ccccc1 |  | 12.6 µM (active)
32 | COC(=O)c1c(NC(=O)c2ccco2)sc2c1CCC2 |  | 0.891 µM (active)
33 | COCC(=O)N1CCC2(CC1)CN(Cc1ccc(C#N)cc1)C2 | -6.96% | 
34 | NC(=S)N/N=C/c1ccccc1OCc1cccc(Cl)c1 |  | 2.24 µM (active)
35 | C[C@@H]1C(=O)N(C)C(=O)c2nc[nH]c21 | -19.5% | 
36 | Clc1ccc(Cn2c(CN3CCCC3)nc3ccccc32)cc1 |  | 10 µM (active)
37 | COCCCNC(=O)C1CC(=O)N(CCc2ccc(OC)c(OC)c2)C1 (centres undefined) | -18.6% | 
38 | Cn1c(=S)c2[nH]c(SCCN3CCCC3)nc2n(C)c1=O | -29.7% [at 2.29 µM] | 
39 | CCCCCCCCCCCC1=C(O)C(=O)C=C(O)C1=O | -60.5% | 
40 | CCOC(=O)C1CCN(C(=O)C2CCN(S(=O)(=O)N3CCCC3)CC2)CC1 | 6.04% | 
41 | CN1CCN(C(=O)c2ccc3c(=O)n4c(nc3c2)CCCCC4)CC1 | -16.5% | 
42 | CN(C)c1ccc(-c2cncnc2NCc2ccccc2)cc1 |  | 1 µM (active)
43 | CCC(C)NC(=O)C1CCCN(C(=O)NC2CCCCC2)C1 (centres undefined) | -4.85% | 
44 | O=C(O)CC1(C(=O)O)CCCCC1 | 5.1% [at 2.29 µM] | 
45 | Cc1c(C(=O)NC2CCCc3ccccc32)oc2ccc(S(=O)(=O)N3CCOCC3)cc12 (centres undefined) | -18% | 
46 | Cc1ccc([C@@H](O)c2cnc(C)n2Cc2ccccc2)cc1 | -10.8% [at 11.4 µM] | 
47 | O=C(CCCCCn1c(=S)[nH]c2cc3c(cc2c1=O)OCO3)N1CCN(C2CCCCC2)CC1 | -22.2% | 
48 | O=C(c1cccc(F)c1)N1CCC[C@@]2(CCN(c3ccncc3)C2)C1 | -7.9% | 
49 | COc1ccc(C(=O)Nc2ccc(OCC(F)(F)C(F)F)c(C(F)(F)F)c2)cc1OC | -9.8% | 
